Vaccinia mCherry = inhibitors of vaccinia virus infection (mCherry reporter signal). 0.63% of 310,000 active. Potency, µM (highest dose often 36.5 µM), for inactives: at the highest dose activity change, negative = inhibition, usual class: inhibitors. AID 720579. Vaccinia virus mCherry reporter infection, fluorescence; calls by dose curve; tested in A549 cells; also: % is scaled to controls: 0 for no effect and ±100 for the full control effect; nearly all actives have a fitted effect of over 35% in size
Pf growth 96h = inhibits malaria parasite growth, 96 h | Potency, µM (series often up to 28.7 µM), for the others: at the highest dose activity change, negative = inhibition, actives largely listed as inhibitors | 6.9% of 320,000 active | P. falciparum luciferase reporter growth, 96 h; also: % is scaled to controls: 0 for no effect and ±100 for the full control effect
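Delayed-death screen, second-generation endpoint: infected erythrocytes, 2% hematocrit, 0.05% parasitemia final; 96 hours at 37 C, 5% CO2; luciferase detection reagent; luminescence decrease equals reduced growth.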
VACV Venus inh = inhibitors of vaccinia virus (Venus reporter); Potency, µM (doses to about 36.5 µM), inactives show at the top dose activity change, negative = inhibition, actives largely listed as inhibitors; Vaccinia virus Venus reporter expression, fluorescence; 0.46% of 330,000 active; calls by dose curve; tested in A549 cells; also: % is scaled to controls: 0 for no effect and ±100 for the full control effect; nearly all actives have a fitted effect of over 30% in size
Pf growth 48h = inhibits P. falciparum growth in the first generation, 48 h. AID 504832. P. falciparum luciferase growth in erythrocytes, 48 h. 5.9% of 310,000 active. Potency, µM (series often up to 28.7 µM), for the others: top-dose activity change, negative = inhibition, usual class: inhibitors; also: % is scaled to controls: 0 for no effect and ±100 for the full control effect
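Growth was read as firefly luciferase luminescence after a 48 h, 37 C, 5% CO2 exposure of compounds to reporter-bearing P. falciparum cultures (0.1% parasitemia, 2% hematocrit final) in Albumax-supplemented RPMI 1640.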
HCV inh = HCV inhibition | Huh7.5.1 HCVcc-Cre infection, luciferase reporter, 44 h | Potency, µM (top dose mostly 41.8 µM), for inactives: at the top dose activity change, negative = inhibition, most hits filed as inhibitors | 3.4% of 340,000 active; also: % is scaled to controls: 0 for no effect and ±100 for the full control effect
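Reporter virus HCVcc-Cre (~0.5 moi) infects cells exposed to compound; seeding density 1,000 cells/well with 4 h settling beforehand. Luminescence, 15 sec read, taken 44 h post-infection following a 15 min RT substrate incubation.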
NS1 function inh = inhibitors of influenza NS1 protein function | 0.4% of 270,000 active | Potency, µM (highest dose often 46.1 µM), without a hit: at the top dose activity, positive = more growth; calls by dose curve; also: actives are rising curves; nearly all actives have a fitted effect of over 50% in size
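Compounds were scored for reversing the slow growth caused by influenza A NS1 in S. cerevisiae, measured by optical density at 600 nm. Assay medium contained 2% galactose at pH 6.0; NS1-free yeast of the same strain were the positive control.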
Active calls of the source: *; i = inactive; ? = inconclusive; · = no result given; [ ] = dose if it differs, or a comment. Shown are actives, neighbours in structure and some others; about 11% of the full set was active somewhere. Unless noted, calls follow the shape of the dose curve; as a rule, active = well fitted inhibition curve with a large enough effect; inconclusive = small, poorly fitted or top-dose-only effect, or another doubt; inactive = no such curve, though single readings can be large or run the other way. Potency is read from the fitted curve at half-maximal effect.

SMILES | Vaccinia mCherry | Pf growth 96h | VACV Venus inh | Pf growth 48h | HCV inh | NS1 function inh
O=C(COc1ccc(F)cc1)Nc1nnc(SCc2cc(=O)n3ccccc3n2)s1 | -12% | · | -4% | · | · | ·
CC1(C)CC(=O)C2=C(C1)N1C(=C(C#N)C2c2ccc(Cl)cc2)N=C(N)c2ccccc21 (stereo not drawn) | ? | 13µM* | -27% | ? | 8.9µM* | 12%
COCCn1c(SCC(=O)c2cccc(OC)c2)nnc1-c1ccco1 | -17% | 13µM* | -13% | 13% | 8% | -2%
Cc1ccccc1N(CC(=O)NC(C)(C)C)C(=O)c1ccc(-c2ccccc2)[nH]1 | · | 279% | · | ? | · | ·
Cc1ccc(-c2cc(C(F)(F)F)nn2-c2ccc(S(N)(=O)=O)cc2)cc1 | ? | 5.9µM* | ? | 15µM* | ? | -1%
N#CC1=C2N=C(N)c3ccccc3N2C2=C(C(=O)CCC2)C1c1ccc(Cl)cc1 (stereo not drawn) | -17% | 6% | -15% | ? | ? | ?
Cc1ccc(Nc2c(-c3ccccn3)nc3ccc(C)cn23)cc1 | · | 151% | · | ? | ? | ·
CCOC(=O)C1CCCN(c2ccc(NC(=O)c3snc4c(=O)[nH]c(C)nc34)cc2)C1 (stereo not drawn) | -2% | 0.93µM* | 4% | ? | -15% | 17%
Cc1nn(CC(=O)N2CCCc3ccccc32)c(C)c1[N+](=O)[O-] | · | ? | · | 30% | 18% | -2%
CCOc1ccc(C2c3[nH]c4ccccc4c3CCN2C(=O)CCC2CCCC2)cc1 (stereo not drawn) | -15% | · | 2% | · | · | ·
CCOc1ccc(CC2S/C(=N/c3ccccn3)NC2=O)cc1 (stereo not drawn) | i | 80% | -2% | 15µM* | 0% | 2%
Cc1ccc(C(=O)Nc2ccc(F)cc2)cc1S(=O)(=O)N1CCOCC1 | -11% | · | -3% | · | · | ·
COc1ccc(C(=O)Nc2ccccc2SCc2cc(=O)c3cccc(C)c3[nH]2)cc1 | 7% | · | -7% | · | · | ·
O=C(CSc1nc(=O)[nH]c2c1CCC2)NCc1ccccc1 | 0%[7.34 µM] | · | -11%[7.34 µM] | · | · | ·
CC(C)Oc1ccc2c3c(c(=O)oc2c1)CCC3 | · | ? | · | 15% | ? | -53%
O=C(NC(=S)N1CCCc2ccccc21)c1ccco1 | -24% | -13% | -13% | 148% | 4% | 10%
COc1ccccc1OCCOC(=O)Nc1ccccc1 | -14% | 8.3µM* | -10% | 31% | -4% | 7%
Cc1ccc(S(=O)(=O)Cc2ccc(C(=O)N3CCc4ccccc4C3)o2)cc1 | i | 13µM* | -10% | · | -13% | -4%
O=C(NCCCCc1ccccc1)c1ccc(Br)cc1 | · | ? | · | 0% | 3% | -39%
CC(C)CCn1cnc2c1c(=O)[nH]c(=O)n2Cc1ccccc1 | · | ? | · | -13% | 1% | 1%
CCN(Cc1ccccc1)S(=O)(=O)c1ccc(C(=O)N(CCCN(C)C)c2nc3cc(OC)ccc3s2)cc1 | i | 22% | ? | 9% | 25µM* | ·
COc1ccccc1CN1CCN(Cc2nc(Cc3ccccc3)no2)CC1 | -15% | 12µM* | -1% | ? | -16% | -1%
OC1CCCN(CC(O)COC(c2ccc(F)cc2)c2ccc(F)cc2)C1 (stereo not drawn) | -2% | 2.1µM* | -4% | 2.6µM* | ? | -2%
Cc1cccc(NS(=O)(=O)c2cc(OCC(N)=O)c(C)cc2Cl)c1 | -23% | -16% | -21% | -12% | -16% | 1%
Cc1cccc(Nc2nc(N)nc(CCl)n2)c1 | ? | 9.3µM* | ? | ? | 3.2µM* | 1%
SMILES | Vaccinia mCherry | Pf growth 96h | VACV Venus inh | Pf growth 48h | HCV inh | NS1 function inh
O=C(CCCOc1ccc(Cl)cc1Cl)N1CCC2(CC1)OCCO2 | · | · | · | 18% | -7% | -6%
COc1ccc(CSc2ccc(-c3nc4ccccn4c3NCc3ccccc3)cc2OC)cc1 | -26% | ? | -19% | 10µM* | ? | ·
CC(=O)c1cccc(NC(=O)c2nc(-c3ccccc3)n(-c3ccccc3)n2)c1 | i | · | -21% | · | · | ·
CCN(CC)c1ccc(N=Cc2c(C)[nH]c3ccccc23)cc1 | 7% | 4.7µM* | 1% | 1.9µM* | ? | -7%
CSc1nc(N)nc2c1ncn2CC(=O)Nc1ccc(C)c(C)c1 | -27% | · | ? | · | 3.5µM* | ·
Cc1cccc2cc3c(N)c(C(=O)Nc4ccc(N5CCOCC5)cc4)sc3nc12 | i | ? | -12% | ? | 4µM* | 1%
Cc1nc(SCc2ccc(F)cc2)c2oc3ccccc3c2n1 | -4% | -13% | -7% | -5% | 9% | 3%
CC(=O)NC(c1ccccc1)c1nc(-c2cccnc2)cs1 (stereo not drawn) | 4% | · | 4% | · | · | ·
Cc1ccc(-n2c(SCC(=O)N3CCOCC3)nnc2-c2ccncc2)cc1 | -18% | 17% | -9% | 5% | 6% | -45%
C/C=C(\C)C(=O)OC1CC(OC(C)=O)[C@@]2(C(=O)OC)COC3C2[C@@]12CO[C@](O)(C(=O)OC)C2[C@](C)(C12OC1(C)C1CC2OC2OC=C[C@]21O)C3O (stereo partly drawn) | i | · | -7% | · | · | ·
CCOc1ccc(N(CC(=O)O)S(=O)(=O)c2ccc(F)cc2)cc1 | -4% | · | -5% | 11% | 20% | -21%
COC(=O)[C@@H]1CCCN1Cc1ccc2c(c1)CN(Cc1ccccc1C)CCO2 | -14% | · | -3% | · | · | ·
O=C(/C=C/c1cccc([N+](=O)[O-])c1)Nc1cccc(NC(=O)c2cccs2)c1 | · | 4.1µM* | · | -30% | ? | ?
Cc1ccc(/C=C/C(=O)c2ccccc(=O)c2O)c(C)c1 | ? | 9.3µM* | ? | ? | ? | -39%
CCn1c(O)c(N=N)c2ccccc21 | -4% | 22% | 1% | 4% | -20% | ·
COc1ccc(/C=N/NC(=O)c2sccc2OCc2ccc(F)cc2)cc1OC | · | 12µM* | -24% | ? | -16% | -12%
CCOc1cc(/C=C/c2cccc[n+]2C)ccc1OCC(=O)Nc1ccc(C)cc1 | -10% | 5.2µM* | -12% | 0.93µM* | -27% | -35%

Source: PubChem BioAssay (National Center for Advancing Translational Sciences (NCATS))
